SMILES strings stand for the structures. Results filed as inconclusive are left out. Where a call stands in place of a potency, no number is given. A number with no mark means an inactive call. Active and inactive are the calls of the source. Calls follow the shape of the dose curve; as a rule, active = well fitted curve in the direction sought with a large enough effect; inconclusive = small, poorly fitted or top-dose-only effect, or another doubt; inactive = no such curve, though single readings can be large; an effect the other way counts as inactive or inconclusive.

The target in assay [1] is Aldehyde dehydrogenase, mitochondrial (Homo sapiens) (UniProt P05091). As to the kind of experiment: qHTS for Inhibitors of the Aldehyde Dehydrogenase Family (ALDH2) Primary screen (AID 2061308). Also: nearly all actives have a fitted effect of over 55% in size. A general note: qHTS replaces the single test concentration by a dilution series.
Assay [2] deals with Retinaldehyde dehydrogenase 3 (Homo sapiens) (UniProt P47895). As to the kind of experiment: qHTS for Inhibitors of the Aldehyde Dehydrogenase Family (ALDH1A3) Primary screen (AID 2061315).

As for `COc1cc(OC)cc(-c2nnc3n2N=C(c2ccc(OC)cc2OC)CS3)c1`, the Potency entry in assay [1] and in assay [2] was “inactive” throughout.

On to `COc1cccc(C2c3c(ncn(-c4ccc(-c5ccccc5)cc4)c3=N)Oc3ccc4ccccc4c32)c1` (stereo not drawn), for which the Potency entry in assay [1] and in assay [2] was “inactive” each time.

Turning to `c1ccc(OCc2nnc3n2N=C(c2ccccc2)CS3)cc1`, the Potency result in assay [1] and in assay [2] was “inactive” throughout.

As to `CC(C)c1cc2c(s1)c1cnn(Cc3ccccc3F)c(=O)c1n2C`, the Potency entry in assay [1] and in assay [2] was “inactive” each time.

In the case of `COc1cccc(C2c3c(ncn(-c4cccc(C#N)c4)c3=N)Oc3ccc4ccccc4c32)c1` (stereo not drawn), the Potency result in assay [1] and in assay [2] was “inactive” in each case.

As to `Cc1ccccc1C(=O)n1ccc2cc(-c3nc(NC(=O)Cc4ccc5c(c4)OCO5)sc3C)ccc21`, the Potency result in assay [1] and in assay [2] was “inactive” in each case.

Regarding `N#Cc1c(Cl)cccc1Oc1ccc([S+](=O)([O-])N2CCN([S+](=O)([O-])c3c(F)cccc3F)CC2)cc1`, the Potency result in assay [1] and in assay [2] was “inactive” each time.

Regarding `CC(=O)c1ccc(N2CCN(S(=O)(=O)c3ccc4[nH]c(=O)oc4c3)CC2)cc1`, the Potency entry in assay [1] and in assay [2] was “inactive” each time.

On to `CC(C)(C)OC(=O)NCC(=O)NNC(=O)c1cc2ccccc2[nH]1`, for which the Potency entry in assay [1] and in assay [2] was “inactive” in each case.

`Cn1c2cc(C(=O)O)sc2c2cnn(Cc3ccccc3F)c(=O)c21`: the Potency entry in assay [1] and in assay [2] was “inactive” each time.

Turning to `Cc1cc(C)c(C)c(S(=O)(=O)N2CCN(S(=O)(=O)c3ccc4c(c3)OCCO4)CC2)c1C`, the Potency entry in assay [1] and in assay [2] was “inactive” in each case.

As to `Cc1ccc(NC(=O)CN2C(=O)N/C(=C\c3cccn3-c3ccc(C(=O)NOCc4ccccc4)cc3)C2=O)cc1`, the Potency entry in assay [1] and in assay [2] was “inactive” throughout.

Regarding `CCCn1c(C)nc2c(N(CCOC)CCOC)nc(C)nc21`, the Potency entry in assay [1] and in assay [2] was “inactive” throughout.

With `Cc1csc(CNc2ncnc3ccc(-c4ccccc4Cl)cc23)c1`, the Potency result in assay [1] and in assay [2] was “inactive” in each case.

Regarding `Cc1ccc(-c2ccc(=O)n(CCNC(C)c3ccco3)n2)cc1` (stereo not drawn), the Potency entry in assay [1] and in assay [2] was “inactive” in each case.

`CC(=O)Nc1ccc(S(=O)(=O)N2CCN(c3ccc(C(C)=O)cc3)CC2)cc1`: the Potency result in assay [1] and in assay [2] was “inactive” in each case.

In the case of `CS(=O)(=O)Nc1ccc(-c2nc(NCc3ccc(-c4ccnc(C(F)(F)F)c4)cc3)c3ccccc3n2)cc1`, the Potency entry in assay [1] and in assay [2] was “inactive” in each case.

With `COc1cc(F)c(S(=O)(=O)N2CCCN(S(=O)(=O)c3cccc(N)c3)CC2)c(F)c1`, the Potency entry in assay [1] and in assay [2] was “inactive” each time.

Regarding `Cc1cc2c(s1)c1cnn(Cc3ccc(Cl)cc3)c(=O)c1n2C`, the Potency entry in assay [1] and in assay [2] was “inactive” each time.

Turning to `COc1cccc(C2=Nn3c(nnc3-c3ccc(OC)cc3OC)SC2)c1`, the Potency entry in assay [1] and in assay [2] was “inactive” throughout.

`Oc1cc(-c2ccncc2)cc2cccnc12`: the Potency result in assay [1] and in assay [2] was “inactive” throughout.

On to `Cc1ccccc1OC1=NS(=O)(=O)c2ccccc21`, for which the Potency result in assay [1] and in assay [2] was “inactive” in each case.

As for `Cc1cccc(C)c1OCc1cccc(C2Nc3ccccc3C(=O)N2Cc2ccco2)c1` (stereo not drawn), the Potency result in assay [1] and in assay [2] was “inactive” throughout.

On to `COc1ccc(C2Nc3ccccc3C(=O)N2Cc2cccnc2)cc1COc1c(C)cccc1C` (stereo not drawn), for which the Potency entry in assay [1] and in assay [2] was “inactive” in each case.

For `Cc1ccc(-c2ccc(=O)n(CC(=O)NCCc3ccccc3)n2)cn1`, the Potency entry in assay [1] and in assay [2] was “inactive” each time.

`Cc1cc2c(s1)c1cnn(Cc3ccc(F)c(F)c3)c(=O)c1n2C`: the Potency result in assay [1] and in assay [2] was “inactive” throughout.

For `Cc1noc(-c2ccc(-c3ccc(CC(=O)O)cc3)cc2)c1NC(=O)O[C@H](C)c1ccccc1Cl`, the Potency result in assay [1] and in assay [2] was “inactive” each time.

With `O=C([C@H](Cc1ccc(O[S+](=O)([O-])c2cccc3cnccc23)cc1)N[S+](=O)([O-])c1cccc2cnccc12)N1CCN(Cc2ccccc2)CC1`, the Potency entry in assay [1] and in assay [2] was “inactive” each time.

Regarding `Cc1sc(C)c2c1C(=O)NS2(=O)=O`, the Potency entry in assay [1] and in assay [2] was “inactive” in each case.

As to `COc1ccc(OC)c(C2=Nn3c(nnc3-c3cc(OC)ccc3OC)SC2)c1`, the Potency entry in assay [1] and in assay [2] was “inactive” in each case.

`COc1cccc(NC(=O)c2cc(-c3ccc(C)c(C)c3)nc3ccccc23)c1`: the Potency entry in assay [1] and in assay [2] was “inactive” throughout.

Take `COc1cc(C(=O)OC[C@@]2(O)CO[C@@H](O[C@H]3[C@H](Oc4ccc(O)cc4)O[C@H](CO)[C@@H](O)[C@@H]3O)[C@@H]2O)cc(OC)c1O`: the Potency result in assay [1] and in assay [2] was “inactive” in each case.

Regarding `NS(=O)(=O)c1ccc(Nc2nc(-c3ccccc3)cs2)cc1`, the Potency result in assay [1] and in assay [2] was “inactive” each time.

For the compound `NC(=O)c1c(NC(=O)C2CCCO2)sc2c1CCCC2` (stereo not drawn), the Potency entry in assay [1] and in assay [2] was “inactive” throughout.

Regarding `CN(C)CC1CCN(C2CCN(C(=O)c3cccc(-c4cc(O)c5ncccc5c4)c3)CC2)CC1`, the Potency entry in assay [1] and in assay [2] was “inactive” throughout.

Turning to `COc1cc(-c2nc(Nc3ccc(F)c(F)c3)c3ccccc3n2)ccn1`, the Potency result in assay [1] and in assay [2] was “inactive” in each case.

Take `O=C(O)c1ccc(O)c2ncc(N3CCCCC3CCc3ccccn3)cc12` (stereo not drawn): the Potency result in assay [1] and in assay [2] was “inactive” each time.

With `Cn1c2ccsc2c2cnn(Cc3ccccc3F)c(=O)c21`, the Potency entry in assay [1] and in assay [2] was “inactive” in each case.

As to `O=C(O)c1ccc(O)c2ncc(N3CCCN(CCCc4ccncc4)CC3)cc12`, the Potency result in assay [1] and in assay [2] was “inactive” each time.

For the origin of these results see PubChem BioAssay (NCATS).
